In all, about 330,000 compounds went through this assay and about 4,100 (1.2%) were called active. Only a selection was taken, and actives are over-represented in it overall. Unmarked numbers belong to inactive results. No stated cut-off is given here; in the data, active means inhibition above about 50%; inactive means the rest.

Sequence of Sentrin-specific protease 8 (Homo sapiens) (Q96LD8 whole entry, looked up): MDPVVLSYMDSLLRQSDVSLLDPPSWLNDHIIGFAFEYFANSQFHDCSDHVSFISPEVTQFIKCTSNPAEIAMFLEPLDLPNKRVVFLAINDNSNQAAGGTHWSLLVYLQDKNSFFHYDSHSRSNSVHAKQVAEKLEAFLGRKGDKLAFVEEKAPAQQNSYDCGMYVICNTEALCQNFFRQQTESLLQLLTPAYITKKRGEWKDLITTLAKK

This experiment has as its target Sentrin-specific protease 8 (Homo sapiens) (UniProt Q96LD8). Description: SENP8 protease inhibitors, primary screen, biochemical, luminescence (AID 2540). The conditions noted are these: purified SENP8, Z-RLRGG-aminoluciferin cleavage, at 10 µM, stronger effect = higher value.
With `CC(CCc1ccc(O)cc1)NCc1ccc(Cl)cc1Cl` (centres undefined), the inhibition is -5.92%. On to `CCc1ccc(Oc2coc3cc(O)ccc3c2=O)cc1`, for which the inhibition was -15.7%. For `COc1ccc(C(=O)OCC(=O)Nc2ccc3[nH]c(=O)[nH]c3c2)c(OC)c1OC` the value was 2.13%; for `CC1(C)CCSC(/C=C/c2ccccc2)=N1`, -3.81%. The result for `Cc1nc2cc(NC(=O)Nc3cccc(F)c3)ccc2n1C` reads 90.8% (active).

For `CCN1CCN(c2nc(Nc3cccc(F)c3)nc(N)c2[N+](=O)[O-])CC1`, the inhibition was -4.79%. Turning to `N/C(=N\OC(=O)CCC1CCCCC1)c1ccccn1`, the inhibition is 70.6% (active). For `Cc1ccc(NC(=O)c2ccc(S(=O)(=O)NCC3CCCO3)cc2)cc1C` (centres undefined) the value was 9.11%; for `Cc1ccc(/C=N/NC(=O)c2cc3ccccc3cc2O)o1`, 55.8% (active). For `O=C(Nc1nnc(S(=O)(=O)N2CCOCC2)s1)c1cccc(Br)c1` the value was 6.23%; for `O=C(COc1ccc2c(c1)CCC2)N1CCN(c2ccc(F)cc2)CC1`, -17.5%. As for `O=C(Oc1ccc(-c2nc(-c3ccccn3)no2)cc1)c1ccccc1`, the inhibition was 97.3% (active).

For the compound `O=C(NCCCN1CCOCC1)c1cnn2c(-c3ccccc3)cc(-c3ccccc3)nc12`, the inhibition was -0.117%. For `CCOc1ccc(C(=O)Nc2cccc(-c3ccc4nncn4n3)c2)cc1` the value was -9.4%; for `CNS(=O)(=O)c1ccc(NC(=O)Nc2ccc3c(c2)OCO3)cc1`, -9.35%. For `CC(=O)Nc1ccccc1NC(=O)c1cc(C)cc(C)c1` the value was -8.13%; for `CCOC(=O)c1sc(NC(=O)c2sc(C)nc2C)nc1C`, 13.7%. As to `N#C/C=C1\Sc2ccccc2C(=O)N1CC(=O)N1CCN(S(=O)(=O)c2ccccc2)CC1`, the inhibition was -2.48%.

`O=C(Nc1cccc2cccnc12)c1cccc(Cl)c1`: the inhibition was 8.84%. The result for `CCC(Cc1ccccc1)NC(=O)C1CCCCC1` (centres undefined) reads -7.47%; that for `O=C(Nc1ccccc1)Nc1ccccc1C(=O)NCc1ccco1`, 65.9% (active). The result for `CSC1=N/C(=C\C=C\c2cccs2)C(=O)S1` reads 53.6% (active); that for `N=c1oc2ccccc2cc1C(=O)NCc1ccccc1`, -17.9%. As to `O=c1[nH]cnc(O)c1C(c1ccc(F)cc1)c1c(O)nc[nH]c1=O`, the inhibition was -12.7%.

Regarding `O=CN1CCN(C(=O)c2ccc(Br)o2)CC1`, the inhibition was 0.91%. `C(=N\Nc1ccc2ccccc2n1)/c1ccc2c(c1)OCO2`: the inhibition was 93.1% (active). For `N/C(=N\OC(=O)CC1CCCCC1)c1ccccc1`, the inhibition was 18.2%. The result for `COc1ccccc1-c1nnc(-c2ccc(F)cc2)o1` reads 24.5%.

For the compound `O=C(CSC(=S)N1CCOCC1)c1cc(Br)cc(Br)c1O`, the inhibition was -4.17%. On to `CCOc1ccccc1N1C(=O)CC(Sc2nccc(C)n2)C1=O` (centres undefined), for which the inhibition was 1.56%.

Consider `CC(=O)c1cnn(-c2cc(Oc3ccc(F)cc3)ncn2)c1C`, for which the inhibition is 9.6%.

Consider `COc1ccc([N+](=O)[O-])cc1-c1nc2ccccc2nc1-c1ccccc1`, for which the inhibition is 12.3%.

`Fc1ccc2nc(Nc3nc4c(s3)CCCC4)sc2c1`: the inhibition is 3.05%. The result for `O=C(C1CCN(C2CCN(Cc3ccc4cc(F)ccc4n3)CC2)CC1)N1CCCC1` reads -5.41%; that for `COc1ccc(OCC(=O)NCCS(=O)(=O)N2CCN(c3ccc(F)cc3)CC2)cc1`, 1.89%. `CCCCN1Cc2c(nc3cc(-c4ccccc4)[nH]n3c2=O)C1=O`: the inhibition was 1.85%. With `O=C(NCCc1ccc(Cl)cc1Cl)c1cc([N+](=O)[O-])c[nH]c1=O`, the inhibition was 4.55%. Take `COc1ccc(CCNC(=O)C2CCCN2C(=O)Nc2ccccc2)cc1OC` (centres undefined): the inhibition is -4.97%. The result for `COc1ccc(NC(=O)Nc2cccc3cccnc23)cc1` reads 81% (active).

As for `Cn1c(-c2ccco2)nc2cc3ccccc3cc21`, the inhibition was 94.4% (active). For `CC(C)Sc1ncnc2c1cnn2-c1ccccc1` the value was 38.9%. For `CC(C)(C)C(=O)CSc1ccc(S(=O)(=O)N2CCCC2)cn1` the value was 0.226%; for `N/C(=N\OC(=O)c1cc(-c2ccccc2)nc2ccccc12)c1ccncc1`, -5.5%. For `COc1cc(C(=O)OC2CCOC2=O)c([N+](=O)[O-])cc1OC` (centres undefined) the value was -2.98%; for `O=C(NCCO)C(=O)NCC(c1ccc2c(c1)OCO2)N1CCN(c2ccc(F)cc2)CC1` (centres undefined), -0.025%.

On to `Brc1ccc(-c2noc(-c3ccccc3)n2)o1`, for which the inhibition is 73% (active). The result for `O=C(Nc1cccc(Cl)c1)Nc1ccccc1NS(=O)(=O)c1cccs1` reads 11.3%; that for `Cc1cccc2cc3c(N)c(C(=O)N4CCCc5ccccc54)sc3nc12`, -4.99%. For the compound `O=S(=O)(c1cccs1)N1CCc2ccccc2C1`, the inhibition is -2.48%. The result for `COc1ccc(C2=NOC(COC(=O)c3ccc4ccccc4n3)C2)cc1` (centres undefined) reads -6.73%; that for `Cc1cccc(Nc2nc(-c3ccccc3)cs2)n1`, 81.3% (active); that for `O=C(O)/C=C/c1ccc2c(c1)OCCO2`, 1.06%. On to `CCN(CC)C(=O)CC1(c2ccccc2OC)CCOC(C(C)C)C1` (centres undefined), for which the inhibition is -10.8%.

On to `O=C(Nc1nc2ccc([N+](=O)[O-])cc2s1)c1ccncc1`, for which the inhibition was 87.5% (active). The result for `Cc1c(C(=O)N(C)CCc2cnn(C)c2)oc2c(F)cccc12` reads 3.74%. For `COc1ccc(C2=NN(c3nc4ccccc4s3)C(=O)C2)cc1` the value was 10.1%. For `CC(C)(C)NC(=O)CN(Cc1cccs1)C(=O)CNS(=O)(=O)c1ccccc1`, the inhibition was 2.68%. For `CC(CNc1ccc([N+](=O)[O-])cc1)NC(=O)c1ccccc1Br` (centres undefined) the value was 0%. The result for `O=C(c1cnn(-c2ccc(Cl)cc2)c1)c1ccccc1O` reads 91.4% (active); that for `CC1CCC2(CC1)NC(=O)N(CC(=O)c1cccn1C)C2=O` (centres undefined), -3.15%. For `CC1CN(S(=O)(=O)c2ccc(C(=O)Nc3sccc3C(N)=O)cc2)CC(C)O1` (centres undefined) the value was -3.19%; for `Cc1cc(O)cc(O)c1C(=O)Cc1cnn(-c2ccccc2)c1`, -5.32%; for `CC/C(Cc1ccccc1)=N/NC(=O)CCn1nnc2ccccc21`, 2.91%.

As for `COc1cccc(NC(=O)c2ccc3c(SCC(=O)O)c4c(nc3c2)CCCC4)c1`, the inhibition was -3.32%. The result for `O=C(CCN1C(=O)c2ccccc2C1=O)NNC(=O)c1ccc(Cl)cc1Cl` reads -11.3%; that for `CCC(=O)c1ccc(OCC(=O)OCC(=O)NC2CCCCCC2)cc1`, -0.587%; that for `COc1ccc(CNC(=O)COc2ccccc2C(=O)c2cnn(-c3ccccc3)c2)cc1OC`, 55.6% (active).

Consider `CCn1nc(C)c(/C=N/NC(=O)Cc2ccc(Cl)cc2)c1C`, for which the inhibition is -9.56%.

Regarding `CCOC(=O)c1cc2cc3ccccc3cc2oc1=O`, the inhibition is -4.84%. The result for `O=C(Nc1sc2c(c1C(=O)O)CCC2)c1ccccc1F` reads 86.7% (active); that for `Cc1ccc2nc(-c3ccc(Br)cc3)cn2c1`, 74.4% (active); that for `Cc1ccccc1NCC(=O)N/N=C\c1ccc([N+](=O)[O-])s1`, 33%. For `Cc1c(-c2ccccc2)n[nH]c1C(=O)N=Nc1c(O)[nH]c2ccccc12` the value was 21.6%. On to `Cc1ccc(NC(=O)CC2C(=O)N(Cc3ccccc3)C(=S)N2NC(=O)c2cccc(F)c2)c(C)c1` (centres undefined), for which the inhibition was -4.05%. `CCc1ccc2nc(Nc3ncc(C(C)=O)c(C)n3)nc(C)c2c1`: the inhibition is -7.29%.

As for `Cc1ccnc(N2C(=O)c3ccc([N+](=O)[O-])cc3C2=O)c1`, the inhibition was 6.9%. For `CC1CN(C(=S)SCC(=O)c2ccccc2)CC(C)O1` (centres undefined) the value was 1.35%; for `CCC(C)(C)NC(=O)C(c1ccc(O)cc1)N(Cc1ccco1)C(=O)CCC(=O)Nc1ccccn1` (centres undefined), -6.41%. Turning to `CC1(C)CC(=O)C(C2c3ccccc3S(=O)(=O)c3ccccc32)C(=O)C1`, the inhibition was -0.512%. For `CC(=O)N1CCC(C(=O)OCc2ccc(Cl)cc2)(c2ccccc2)CC1` the value was -16%; for `Cc1ccc(C)c(NC(=O)CSc2nc3c(oc4ccccc43)c(=O)n2-c2ccccc2)c1`, -0.496%. The result for `O=C(COC(=O)c1ccccn1)NNC(=O)c1ccc(Br)cc1` reads 0.814%; that for `CCn1c(SCC(=O)NC2CC2)nnc1-c1ccccc1OC`, -9.1%; that for `COc1cccc(C(=O)Nc2nnc(S(=O)(=O)N3CCCCC3)s2)c1`, -11%. The result for `COc1ccc2c(c1)C=CC1(O2)N(CCO)c2ccccc2C1(C)C` (centres undefined) reads 0.788%; that for `CCN(CC)CCNc1nc(-c2ccc(OC(F)F)cc2)c(C)s1`, -5.12%; that for `CCOC(=O)c1cccnc1NC(=O)c1ccncc1`, -5.42%. On to `Cc1cccc(C2=N/C(=C/c3cccs3)C(=O)O2)c1`, for which the inhibition is -4.38%.

Turning to `CC(C)n1c(COc2ccccc2)nc2ccccc21`, the inhibition is -6.45%. `COc1ccc(OC)c(NC(=O)c2cnn(-c3ccccc3Cl)c2NC(=O)c2ccco2)c1`: the inhibition is 7.71%. The result for `CC(=O)Oc1ccc2c(=O)oc(-c3ccc([N+](=O)[O-])cc3)nc2c1` reads 94.9% (active). Consider `O=C(CN1CCN(c2ccc(Cl)cc2)CC1)NCc1cccs1`, for which the inhibition is -8.2%. The result for `O=C(Nc1cc2c3c(c1)CC(=O)N3CCC2)c1ccccc1F` reads 3.3%. For the compound `Cc1cc(C)nc(NC(=O)c2cccc([N+](=O)[O-])c2)c1`, the inhibition was -2.37%.

As a reminder, the inhibition is the drop in the measured response relative to a control, in per cent.

These data come from PubChem BioAssay AID2540 (Sanford-Burnham Center for Chemical Genomics, 2010).
